Among the test systems are HCT-15 colon; HT29 colon; SNB-75 CNS; SNB-19 CNS; U251 CNS; PC-3 prostate; SK-MEL-5 melanoma; UACC-62 melanoma; LOX IMVI melanoma; SK-MEL-28 melanoma; SK-MEL-2 melanoma; EKVX NSCLC; UO-31 renal; TK-10 renal; ACHN renal; CAKI-1 renal; A498 renal; CCRF-CEM leukemia; MOLT-4 leukemia; SN12C renal.
What all share (test): NCI-60 one-dose screen, 48 h (100 = growth as untreated, 0 = no growth, -100 = all killed)
What all share (conditions): 10 µM unless noted

The panel holds about 83,000 compounds, 20% with a hit somewhere; the sample as a whole holds those more often.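 Testing used 96-well plates and a 48-hour single-concentration exposure. Example: -40 means 40% of the starting cells died.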 Values without a mark were called inactive. Activity calls are given as the source filed them. Rule for the calls: active = growth percent below 10; inactive = the rest.

`CCN(CC)c1ccc2c(c1)Oc1nc(N)c(C#N)c(N)c1C2Sc1ccc(C)cc1` (stereo not given): the growth in the experiment with HCT-15 colon was -83.8% (active); in the experiment with HT29 colon, -23.5% (active); with SNB-75 CNS, -82.3% (active); in the experiment with SNB-19 CNS it was -97.4% (active); in the experiment with U251 CNS, -78.5% (active); with PC-3 prostate it was -88.5% (active). In addition, the growth in the experiment on SK-MEL-5 melanoma was -96.4% (active); in the experiment with UACC-62 melanoma, -88.5% (active); in the experiment with LOX IMVI melanoma it was -92.2% (active); in the experiment on SK-MEL-28 melanoma it was -94.5% (active); with SK-MEL-2 melanoma it was -83.2% (active); in the experiment with EKVX NSCLC, -97.2% (active). The growth in the experiment on UO-31 renal is -99.7% (active); in the experiment with TK-10 renal, -90.6% (active); in the experiment on ACHN renal it was -98.8% (active); in the experiment on CAKI-1 renal, -97.9% (active); with A498 renal it was -85.2% (active); in the experiment on CCRF-CEM leukemia it was -19.7% (active).
Turning to `COc1cccc(N2CCN(c3ncnc4c3[nH]c3ccc(F)cc34)C[C@H]2C)c1`, the growth was 68.4% with HCT-15 colon; 70.4% with HT29 colon; 63.2% in the experiment on SNB-75 CNS; 68.7% in the experiment on SNB-19 CNS; 67.9% in the experiment with U251 CNS; 38.2% in the experiment on PC-3 prostate. Moreover, the growth with SK-MEL-5 melanoma was -62.3% (active); in the experiment on UACC-62 melanoma it was 40.5%; in the experiment on LOX IMVI melanoma, 63.1%; in the experiment on SK-MEL-28 melanoma it was 50.7%; with SK-MEL-2 melanoma, 55%; in the experiment on EKVX NSCLC, 50.9%. The growth in the experiment on UO-31 renal is 31.6%; in the experiment on TK-10 renal, 95%; in the experiment on ACHN renal it was 63.2%; with CAKI-1 renal it was 42.9%; in the experiment on A498 renal it was 37%; in the experiment with CCRF-CEM leukemia, 33.3%. Besides, the growth in the experiment with MOLT-4 leukemia was 6.42% (active).
With `COC(=O)C(Cc1ccccc1)Nc1nc(NC(Cc2ccccc2)C(=O)OC)nc(N2CCOCC2)n1` (stereo not given), the growth with HCT-15 colon is 106%; with HT29 colon, 101%; with SNB-75 CNS, 90.5%; in the experiment on SNB-19 CNS, 104%; in the experiment with U251 CNS, 105%; in the experiment with PC-3 prostate, 103%. The growth in the experiment on SK-MEL-5 melanoma was 98.7%; in the experiment on UACC-62 melanoma, 90.2%; in the experiment with LOX IMVI melanoma it was 105%; in the experiment with SK-MEL-28 melanoma, 109%; in the experiment with SK-MEL-2 melanoma, 111%; in the experiment on EKVX NSCLC, 105%. Besides, the growth was 81.2% with UO-31 renal; 103% with TK-10 renal; 109% in the experiment with ACHN renal; 86.8% with CAKI-1 renal; 107% in the experiment with A498 renal; 105% in the experiment with CCRF-CEM leukemia. In addition, in the experiment with MOLT-4 leukemia, the growth was 101%.
Consider `O=C(Nc1ccc2c(ccn2Cc2ccccn2)c1)c1cnccn1`, for which the growth was 112% in the experiment on HCT-15 colon; 109% with HT29 colon; 57.9% in the experiment on SNB-75 CNS; 102% in the experiment on SNB-19 CNS; 105% with U251 CNS; 101% with PC-3 prostate. The growth with SK-MEL-5 melanoma is 97.5%; in the experiment with UACC-62 melanoma, 89.6%; in the experiment on LOX IMVI melanoma it was 98.3%; in the experiment with SK-MEL-28 melanoma, 111%; in the experiment on SK-MEL-2 melanoma it was 103%; in the experiment on EKVX NSCLC it was 75.7%. Moreover, the growth with UO-31 renal was 57%; in the experiment on TK-10 renal, 61.9%; in the experiment with ACHN renal it was 100%; in the experiment with A498 renal, 40.8%; in the experiment with MOLT-4 leukemia, 101%.
In the case of `CN(C)CCCOc1ccc2c(c1)CN(C(=O)c1cc(C(=O)N3Cc4cccc(F)c4C3)ccc1O)C2`, the growth was 88.5% with HCT-15 colon; 106% in the experiment with HT29 colon; 95% in the experiment with SNB-75 CNS; 101% with SNB-19 CNS; 98.4% in the experiment with U251 CNS; 102% in the experiment on PC-3 prostate. The growth in the experiment with SK-MEL-5 melanoma was 98.2%; in the experiment with UACC-62 melanoma it was 96.3%; with LOX IMVI melanoma, 91.8%; with SK-MEL-28 melanoma, 104%; in the experiment on SK-MEL-2 melanoma, 117%; with EKVX NSCLC it was 103%. Further, the growth in the experiment with UO-31 renal is 95.3%; with TK-10 renal it was 122%; in the experiment with ACHN renal it was 106%; with CAKI-1 renal it was 95.8%; in the experiment with A498 renal, 97.1%; in the experiment on CCRF-CEM leukemia it was 98.1%. In addition, the growth in the experiment with MOLT-4 leukemia is 97.5%.
`Cn1ccnc1C(=O)/C=C/c1ccc(CNC(=O)c2c(F)c(F)c(F)c(F)c2F)cc1`: the growth with HCT-15 colon was 11.8%; in the experiment with HT29 colon, 14.7%; in the experiment on SNB-75 CNS it was 96.3%; with SNB-19 CNS it was 42.2%; in the experiment with U251 CNS, 45.6%; in the experiment on PC-3 prostate, 35.2%. Besides, the growth with SK-MEL-5 melanoma is 75.7%; in the experiment with UACC-62 melanoma, 54.9%; with LOX IMVI melanoma, -66.4% (active); in the experiment on SK-MEL-28 melanoma, 90.8%; in the experiment on SK-MEL-2 melanoma, 99.4%; with EKVX NSCLC, 93.2%. Moreover, the growth is 44.5% with SN12C renal; 79.7% in the experiment on UO-31 renal; 79.2% in the experiment with TK-10 renal; 47.9% in the experiment on ACHN renal; 83.3% in the experiment on A498 renal; 23% in the experiment on MOLT-4 leukemia.
Regarding `COc1cc(-c2nn(C(C)(C)C)cc2-c2ccnc(NCCCNS(=O)(=O)c3cccc(F)c3)n2)ccc1Cl`, the growth was 63.7% in the experiment on HCT-15 colon; 65.1% in the experiment with HT29 colon; 46.2% in the experiment on SNB-75 CNS; 93.4% in the experiment with SNB-19 CNS; 88.3% in the experiment on U251 CNS; 51.3% in the experiment on PC-3 prostate. The growth is 81.8% in the experiment on SK-MEL-5 melanoma; 69.2% with UACC-62 melanoma; 67.2% in the experiment with LOX IMVI melanoma; 91.6% in the experiment on SK-MEL-28 melanoma; 85.8% in the experiment on SK-MEL-2 melanoma; 40.6% in the experiment with EKVX NSCLC. Further, the growth in the experiment with UO-31 renal was 42.9%; in the experiment with TK-10 renal, 68.2%; in the experiment with ACHN renal, 83.4%; in the experiment with CAKI-1 renal it was 25.7%; in the experiment with A498 renal it was 34.4%; in the experiment on MOLT-4 leukemia, 44%.
`O=C(NCc1ncc[nH]1)c1ccc(-c2nc3ccc4[nH]ncc4c3c3c2CCCC3)cc1`: the growth is 48% with HCT-15 colon; 22.3% with HT29 colon; 30.1% in the experiment on SNB-75 CNS; 13.9% in the experiment on SNB-19 CNS; 13.2% in the experiment on U251 CNS; 2.66% (active) in the experiment on PC-3 prostate. Moreover, the growth is 8.91% (active) in the experiment with SK-MEL-5 melanoma; 4.94% (active) in the experiment with UACC-62 melanoma; 3.29% (active) in the experiment with LOX IMVI melanoma; -1.75% (active) in the experiment with SK-MEL-28 melanoma; -32.6% (active) with SK-MEL-2 melanoma; 47.9% in the experiment with EKVX NSCLC. For the same compound, the growth is 51.6% in the experiment on UO-31 renal; -2.79% (active) in the experiment with TK-10 renal; 42% with ACHN renal; -13.7% (active) in the experiment on A498 renal; -23.5% (active) in the experiment on MOLT-4 leukemia.
